PubChem BioAssay (Tox21)
Values without a mark were called inactive. Inconclusive results are not listed. Activity calls are given as the source filed them. Unless noted, calls follow the shape of the dose curve; as a rule, active = well fitted curve in the direction sought with a large enough effect in the repeat runs; inconclusive = weak or mixed curves; inactive = no such curve, though single readings can be large; an effect the other way counts as inactive or inconclusive.

Test: qHTS assay for small molecule disruptors of the mitochondrial membrane potential - cell viability (AID 720634; calls by dose curve;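 also: human HepG2 liver cancer cells; nearly all actives have a fitted effect of over 20% in size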)
Conditions: HepG2 viability, ATP luminescence (CellTiter-Glo), 1 h; series mostly up to 83.2 µM; activity change, negative = cytotoxicity: at the top concentration
Method in brief: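 Cytotoxicity was measured by ATP quantitation in HepG2 wells that had first been treated with compound for 1 hr and stained with m-MPI dye; CellTiter-Glo incubation was 30 min at room temperature.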
% is scaled to controls: 0 for no effect and ±100 for the full control effect.

| SMILES | activity change, negative = cytotoxicity | outcome |
| --- | --- | --- |
| CCCCCCCCCCOc1cc2c(=O)c(C(=O)OCC)c[nH]c2cc1OCC | -4.82% |  |
| Nc1c2c(nc3c1CCC3)CCCC2 | 6.36% |  |
| CCCCOC(=O)CCC(C)=O | 11.6% |  |
| O=S(=O)(O)c1cccc(S(=O)(=O)O)c1 | 9.2% |  |
| CC1CCC(CO)CC1 (centres undefined) | -12.3% [at 95.3 µM] |  |
| COc1ccnc(CS(=O)c2nc3cc(OC(F)F)ccc3[nH]2)c1OC (centres undefined) |  | inactive |
| O=C(CO)[C@@H](O)[C@H](O)[C@@H](O)CO | 1.24% |  |
| Cc1nc2ccc(CN(C)c3ccc(C(=O)N[C@@H](CCC(=O)O)C(=O)O)s3)cc2c(=O)[nH]1 |  | inactive |
| CCCC[N+](C)(CCCC)CCCC | -4.19% |  |
| C=COCC1CCC(COC=C)CC1 (centres undefined) | 6.34% |  |
| CCOC(=O)c1cnc2c(cnn2CC)c1NN=C(C)C | -12.8% |  |
| NC(CCC(=O)O)C(=O)O (centres undefined) | 6.74% |  |
| CC12CCC(C(=O)C1=O)C2(C)C (centres undefined) | -7.98% [at 95.3 µM] |  |
| CCOC(=O)c1ccccc1 | 5.3% |  |
| N[C@H](C(=O)O)[C@@H](O)c1ccc(O)c(O)c1 | 26.3% |  |
| O=C(CO)[C@@H](O)[C@H](O)[C@H](O)CO |  | inactive |
| FB(F)F | 8.84% [at 95.3 µM] |  |
| CC(C)(C)OC(=O)c1cccc(N)c1 | -10.3% [at 95.3 µM] |  |

| SMILES | activity change, negative = cytotoxicity | outcome |
| --- | --- | --- |
| c1ccc(Cc2ccccc2)cc1 | 2.74% |  |
| C1CCC2(CCCCO2)OC1 | -7.17% |  |
| CCO[Si](OCC)(OCC)c1ccccc1 | 16.2% |  |
| CN(C)C(=O)Oc1ccc[n+](C)c1 | 5.94% |  |
| Cc1ccccc1N=C(N)N=C(N)N | 11.7% |  |
| C=CCCC(=O)O | 4.11% |  |
| COc1ccccc1OCC1CNC(=O)O1 (centres undefined) | -4.23% |  |
| CCN(Cc1ccccc1)c1ccccc1 | -5.87% |  |
| CC(=O)c1ccccc1[N+](=O)[O-] | 9.63% |  |
| COc1cccc(OC)c1C(=O)N[C@@H]1C(=O)N2[C@@H]1SC(C)(C)[C@@H]2C(=O)O | 1.01% |  |
| O=CN(CCO)CCO | 8.3% |  |
| N[C@@H](CCC(=O)O)C(=O)O |  | inactive |
| CCC(C(=O)NC(=O)NC(C)=O)c1ccccc1 (centres undefined) | 6.1% |  |
| CCCOC(=O)CC | 6.48% |  |
| O=S(=O)(O)c1cc(O)c(O)c(S(=O)(=O)O)c1 | 4.35% |  |
| CCCCCCC#CC(=O)OC | -2.13% |  |
| Clc1cc(Cl)c(Cl)nc1Cl | -4.12% |  |

Test: qHTS assay for small molecule disruptors of the mitochondrial membrane potential (AID 720635); also: potency is read from the fitted curve at half-maximal effect
Conditions: HepG2 mitochondrial membrane potential, Mito-MPS dye ratio; series mostly up to 83.2 µM; ratio activity, negative = MMP loss: at the top concentration
Method in brief: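 HepG2 cells (2,000/well) attached overnight at 37C, then took compound for 1 hr at 37C, 5% CO2. Mito-MPS dye was added for 30 min; fluorescence was read at 490/535 nm (monomers) and 540/590 nm (aggregates).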

| SMILES | ratio activity, negative = MMP loss | Potency |
| --- | --- | --- |
| Nc1c2c(nc3c1CCC3)CCCC2 | 5.75% |  |
| CCCCOC(=O)CCC(C)=O | 17.7% |  |
| CC1CCC(CO)CC1 (centres undefined) | -14% [at 95.3 µM] |  |
| COc1ccnc(CS(=O)c2nc3cc(OC(F)F)ccc3[nH]2)c1OC (centres undefined) |  | inactive |
| O=C(CO)[C@@H](O)[C@H](O)[C@@H](O)CO | 9.64% |  |
| Cc1nc2ccc(CN(C)c3ccc(C(=O)N[C@@H](CCC(=O)O)C(=O)O)s3)cc2c(=O)[nH]1 | 4.06% |  |
| CCCC[N+](C)(CCCC)CCCC | 11.4% |  |
| C=COCC1CCC(COC=C)CC1 (centres undefined) | 13.8% |  |
| NC(CCC(=O)O)C(=O)O (centres undefined) | 35.4% |  |
| CC12CCC(C(=O)C1=O)C2(C)C (centres undefined) | 17.4% [at 95.3 µM] |  |
| CCOC(=O)c1ccccc1 | 12.3% |  |
| N[C@H](C(=O)O)[C@@H](O)c1ccc(O)c(O)c1 |  | 26.6 µM (active) |
| O=C(CO)[C@@H](O)[C@H](O)[C@H](O)CO | 9.22% |  |
| CC(C)(C)OC(=O)c1cccc(N)c1 |  | 35.3 µM (active) |
| C1CCC2(CCCCO2)OC1 | 23.2% |  |
| CN(C)C(=O)Oc1ccc[n+](C)c1 | 11.9% |  |
| C=CCCC(=O)O | 32.1% |  |
| COc1ccccc1OCC1CNC(=O)O1 (centres undefined) | 2.66% |  |
| CC(=O)c1ccccc1[N+](=O)[O-] | -1.83% |  |
| COc1cccc(OC)c1C(=O)N[C@@H]1C(=O)N2[C@@H]1SC(C)(C)[C@@H]2C(=O)O | 16.2% |  |
| O=CN(CCO)CCO | 9.16% |  |
| N[C@@H](CCC(=O)O)C(=O)O |  | inactive |
| CCC(C(=O)NC(=O)NC(C)=O)c1ccccc1 (centres undefined) | 5.97% |  |
| CCCCCCC#CC(=O)OC | 11.2% |  |
| Clc1cc(Cl)c(Cl)nc1Cl | 6.68% |  |

Test: qHTS assay to test for compound auto fluorescence at 590 nm (red) in HepG2 cells (AID 720674)
Conditions: HepG2 autofluorescence, red 540/590 nm, 1 h; series mostly up to 91.3 µM; fluorescence, relative to Rose Bengal: at the top concentration
Method in brief: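 Compound auto-fluorescence is scored relative to Rose Bengal sodium, measured at 540/590 nm in live HepG2 cultures after 1 hr compound contact (37 C, 5% CO2).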

| SMILES | fluorescence, relative to Rose Bengal | outcome |
| --- | --- | --- |
| CCCCCCCCCCOc1cc2c(=O)c(C(=O)OCC)c[nH]c2cc1OCC | 0.449% [at 46 µM] |  |
| Nc1c2c(nc3c1CCC3)CCCC2 | 0.588% [at 46 µM] |  |
| CCCCOC(=O)CCC(C)=O | -0.121% |  |
| O=S(=O)(O)c1cccc(S(=O)(=O)O)c1 | -0.0011% |  |
| CC1CCC(CO)CC1 (centres undefined) | 0.134% [at 95.7 µM] |  |
| COc1ccnc(CS(=O)c2nc3cc(OC(F)F)ccc3[nH]2)c1OC (centres undefined) |  | inactive |
| Cc1nc2ccc(CN(C)c3ccc(C(=O)N[C@@H](CCC(=O)O)C(=O)O)s3)cc2c(=O)[nH]1 |  | inactive |
| CCCC[N+](C)(CCCC)CCCC | 0.0039% |  |
| CCOC(=O)c1cnc2c(cnn2CC)c1NN=C(C)C | 0.101% [at 46 µM] |  |
| NC(CCC(=O)O)C(=O)O (centres undefined) | -0.137% |  |
| CC12CCC(C(=O)C1=O)C2(C)C (centres undefined) | -0.174% [at 95.7 µM] |  |
| N[C@H](C(=O)O)[C@@H](O)c1ccc(O)c(O)c1 | 0.546% [at 46 µM] |  |
| O=C(CO)[C@@H](O)[C@H](O)[C@H](O)CO |  | inactive |
| FB(F)F | -0.0005% [at 95.7 µM] |  |
| CC(C)(C)OC(=O)c1cccc(N)c1 | 0.0568% [at 95.7 µM] |  |
| c1ccc(Cc2ccccc2)cc1 | 0.391% |  |
| C1CCC2(CCCCO2)OC1 | -0.0414% |  |
| CCO[Si](OCC)(OCC)c1ccccc1 | -0.116% |  |
| CN(C)C(=O)Oc1ccc[n+](C)c1 | -0.321% [at 46 µM] |  |
| Cc1ccccc1N=C(N)N=C(N)N | -0.172% |  |
| COc1ccccc1OCC1CNC(=O)O1 (centres undefined) | 0.233% [at 46 µM] |  |
| CCN(Cc1ccccc1)c1ccccc1 | 0.0389% |  |
| CC(=O)c1ccccc1[N+](=O)[O-] | 0.0362% |  |
| N[C@@H](CCC(=O)O)C(=O)O |  | inactive |
| CCC(C(=O)NC(=O)NC(C)=O)c1ccccc1 (centres undefined) | 0.375% [at 46 µM] |  |
| CCCOC(=O)CC | -0.0084% |  |
| O=S(=O)(O)c1cc(O)c(O)c(S(=O)(=O)O)c1 | -0.0538% |  |
| CCCCCCC#CC(=O)OC | 0.24% |  |
| Clc1cc(Cl)c(Cl)nc1Cl | 0.558% |  |
